Rows were chosen to be rich in hits. Some 19% of all compounds tested hit in one or more screens of this group.
ASM inhibitor: blocks human secretory acid sphingomyelinase; P17405; placental ASM, HMU-PC fluorogenic substrate, 60 min; Potency, µM (top dose mostly 57.5 µM), without a hit: top-dose activity change, negative = inhibition, hits mostly inhibitors; 340,000 tested, 0.006% active; further: potency means the concentration at half of the fitted maximal effect
Target sequence (P17405 47-631 limits assumed): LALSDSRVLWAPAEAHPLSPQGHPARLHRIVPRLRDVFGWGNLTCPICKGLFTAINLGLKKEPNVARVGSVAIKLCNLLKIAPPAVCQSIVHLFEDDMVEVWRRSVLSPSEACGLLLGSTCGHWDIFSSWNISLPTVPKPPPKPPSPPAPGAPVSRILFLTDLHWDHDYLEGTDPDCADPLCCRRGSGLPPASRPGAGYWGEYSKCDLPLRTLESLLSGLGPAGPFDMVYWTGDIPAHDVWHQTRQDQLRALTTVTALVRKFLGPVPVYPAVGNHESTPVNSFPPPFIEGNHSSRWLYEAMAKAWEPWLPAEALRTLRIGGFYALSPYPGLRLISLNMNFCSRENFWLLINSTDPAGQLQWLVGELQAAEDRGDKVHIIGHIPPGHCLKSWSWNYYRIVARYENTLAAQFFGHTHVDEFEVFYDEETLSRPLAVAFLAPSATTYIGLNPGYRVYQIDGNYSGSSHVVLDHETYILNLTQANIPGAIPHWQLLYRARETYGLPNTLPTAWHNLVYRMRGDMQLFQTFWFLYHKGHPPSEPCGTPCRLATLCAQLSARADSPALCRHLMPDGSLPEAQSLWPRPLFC
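Fluorogenic HMU-PC substrate (9 uM final) is turned over by placental ASM in 60 min at 37 C after a 10 min compound preincubation. Reaction ended by alkaline stop (pH 10), with fluorescence read at 386/447 nm.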
IL-1B inflam inh: inflammasome signaling inhibition, IL-1 beta readout. THP-1 LPS/ATP IL-1B secretion, AlphaLISA, 16 h; stronger effect = lower value. activity change, % at 57.5 µM. 360,000 tested, 4.7% active; in the data active means activity change below about -50%; inconclusive means mostly about -30% to -49%; further: on the % scale 0 is the no-effect control and ±100 the full control effect
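THP-1 cells pretreated 1 hr with compounds (up to 57.5 uM final), then stimulated with LPS (250 ng/mL final) plus ATP (1.25 mM final); secreted IL-1B measured by AlphaLISA after 16 hr, decreased signal indicating inhibition.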
TGFb inhibitor: TGF-b pathway inhibition | AID 588855 | HepG2 CAGA-GFP TGF-b/SMAD3 reporter, GFP fluorescence, 18 h; TGF-beta stimulated, 500 pg/mL final | Potency, µM (doses to about 46.1 µM), inactives show at the highest dose activity, negative = inhibition, actives largely listed as inhibitors | 410,000 tested, 1.2% active; further: potency means the concentration at half of the fitted maximal effect; on the % scale 0 is the no-effect control and ±100 the full control effect; nearly all actives have a fitted effect of over 65% in size
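Inhibition of TGF-beta-driven CAGA-GFP reporter expression in HEPG2 cells is measured by cellular GFP fluorescence after 18 h stimulation with 500 pg/mL recombinant TGF-beta in 1% FBS medium at 37 degrees C.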
TDP1 cell CPT: DT40-hTDP1 cell growth loss with CPT; chicken DT40 Tdp1-/-;hTDP1 cells + 20 nM CPT, ATP luminescence, 48 h; AID 686979; 420,000 tested, 12% active; Potency, µM (titrated, usually from 46.2 µM), for the others: top-dose activity change, negative = growth inhibition, hits mostly inhibitors; further: potency means the concentration at half of the fitted maximal effect; on the % scale 0 is the no-effect control and ±100 the full control effect; nearly all actives have a fitted effect of over 55% in size
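Cell growth measured by CellTiter-Glo luminescence after a minimum 48 h, 37 C compound exposure with 20 nM CPT in Tdp1-knockout DT40 cells stably expressing hTDP1, seeded 400/well; qHTS titration format.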
HepG2 tox: counter-screen for TGF-b inhibitors: cytotoxicity in HepG2 cells. AID 588856. Potency, µM (highest dose often 46.1 µM), inactives show top-dose activity change, negative = cytotoxicity, usual class: cytotoxic. HepG2 CAGA-GFP viability, ATP luminescence, 18 h. 410,000 tested, 0.76% active; further: potency means the concentration at half of the fitted maximal effect
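CellTiter-Glo luminescence gave cytotoxicity after 18 hours at 37 degrees C. The cells were HepG2 CAGA-GFP in 1% FBS DMEM, stimulated with 500 pg/mL TGF-beta after compound addition. %Activity was normalised to no-cell wells (complete cell-killing) and DMSO (no toxicity), and curves were fitted and classified.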
DT40 TDP1 no CPT: qHTS for Inhibitors of human tyrosyl-DNA phosphodiesterase 1 (TDP1): qHTS in cells in absence of CPT | AID 686978, 2013 | DT40 Tdp1-/- hTDP1 cells, no CPT, ATP luminescence, 48 h | Potency, µM (doses to about 46.2 µM), for the others: at the highest dose activity change, negative = growth inhibition, hits mostly inhibitors | 420,000 tested, 15% active; further: potency means the concentration at half of the fitted maximal effect; on the % scale 0 is the no-effect control and ±100 the full control effect; nearly all actives have a fitted effect of over 55% in size
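Camptothecin absent (DMSO only). Human TDP1-complemented DT40 knockout cells, 400 cells/well, 37 °C for minimum 48 hr; ATP measured via CellTiter-Glo, 30 min dark incubation, luminescence.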
An asterisk follows results filed as active; i = inactive; ? = inconclusive; · = no result given; ! = not active in a repeat; [ ] = another dose, or the depositor's remark. Unless noted, the call rests on the fitted dose curve; in most records, active means well fitted curve in the direction sought with a large enough effect; inconclusive means small, poorly fitted or top-dose-only effect, or another doubt; inactive means no such curve, though single readings can be large; an effect the other way counts as inactive or inconclusive.

SMILES	ASM inhibitor	IL-1B inflam inh	TGFb inhibitor	TDP1 cell CPT	HepG2 tox	DT40 TDP1 no CPT
CCCCn1c(=NC(=O)c2ccco2)c(C(=O)OCC)cc2c(=O)n3cccc(C)c3nc21	273.5%	3.1	?	?	-20.6%	13µM*
Nc1ncc(-n2cncn2)c(-c2ccc(Cl)cc2)n1	-0.1%	-7.6	4.5%	13.1%	2.0%	1.1%
Cc1ccccc1NC(=O)CN1CCC(C(=O)c2ccc3c(c2)OCCO3)CC1	-0.4%	13.5	-29.5%	?	-1.1%	18.4µM*
COc1ccc(NC(=O)c2c(-c3ccc(C)cc3)nnc3ccccc23)cc1OC	·	·	8.5%	-14.6%	4.2%	-20.2%
N#C/C(=C/c1ccc(O)cc1)C(=O)NCc1ccc(Cl)cc1	7.1%	-65.3*	-21.5%	9.7%	-33.0%	-19.7%
O=C(CSc1nnc(NC(=O)C2CC2)s1)Nc1cccc(F)c1	-0.8%	-3.0	11.7%	-15.1%	-12.0%	-15.5%
COc1ccc2c(C)nc(Nc3nc(C)c(C)c(=O)[nH]3)nc2c1	-2.7%	-99.7*	0.0%	4.61µM*	-11.7%	2.91µM*
CCOC(=O)C1=C(C)Nc2ccccc2N=C1NC(=O)c1oc2ccccc2c1COC	0.4%	-0.5	?	20.6µM*	-23.2%	16.4µM*
COc1ccc(C)cc1NC(=O)c1sc2ncnc(N3CCN(c4ccccn4)CC3)c2c1C	431.3%	-6.1	1.8%	16.4µM*	-8.6%	18.4µM*
N#C/C(=C\c1ccc(OCc2ccccc2)cc1)C(=O)Nc1nc2c(s1)CCN(Cc1ccccc1)C2	-1.4%	22.0	26.4%	23.1µM*	0.4%	20.6µM*
CC1(C)[C@H]2CC[C@]1(C)[C@H](O)C2	·	·	·	9.9%	·	-8.1%
Cc1ccc(C(=O)Nc2ccc(N3CCN(C)CC3)nc2)cc1	2.4%	15.8	2.9%	18.0%	3.6%	0.8%
C=CCC[C@H](Cc1ccc(F)cc1)C(=O)OC[C@@H](Cc1c[nH]c2ccccc12)NC(=O)[C@@H](CC=C)CC(=O)N[C@H](CO)Cc1ccccc1	-6.7%	-22.1	-66.5%	18.4µM*	-16.1%	14.6µM*
COCc1ccc(C(=O)N2CCOc3c(cc(-c4cc(C)c5cccc(OC)c5n4)cc3OC)C2)o1	·	·	·	13.5%[9.04 µM]	·	-7.6%
COc1ccc(CCC(=O)N2CCCC(Nc3ccc(C)c(C)c3)C2)cc1OC (stereo not given)	0.2%	5.6	1.1%	?	-18.0%	?
COC(=O)c1ccc(C(=O)OC)c(NC(=O)CN(C)Cc2ccccc2)c1	11.6%	7.6	5.9%	-29.8%	3.5%	16.4µM*
CC(=O)N1CCc2cc(CNS(=O)(=O)c3ccc(C(C)(C)C)cc3)ccc21	·	·	?	?	-24.9%	?
O=C(OCC(=O)N1CCN(c2ccccc2)CC1)c1cccc(Cl)c1	-0.1%	0.0	-3.2%	-11.1%	-5.3%	-14.1%
COCCn1c(C)cc(C(=O)CSc2nnc(C)s2)c1C	3.5%	4.9	11.7%	-22.7%	-4.5%	-21.6%
CCN(CC)c1ccc(-c2nn3c(-c4cccnc4)nnc3s2)cc1	i	-6.4	0.0%	18.4µM*	-1.9%	20.6µM*
CCOC(=O)N(C)c1c(CC)nc2c(OCc3cccc(Cl)c3)cccn12	·	-7.0	-7.8%	?	-13.2%	?
CCCS(=O)(=O)N1CCCC(C(=O)NCCCOC)C1 (stereo not given)	·	·	11.4%	1.2%	-3.0%	-1.1%
O=C(Nc1ccccc1)Nc1ccc(Nc2ccccc2)cc1	-1.4%	-20.2	-15.8%	?	-22.8%	7.31µM*
CCOc1ccc(-n2c(C)cc(/C=N\NC(=O)CC(=O)NC3CCCCC3)c2C)cc1	-4.7%	-29.1	-28.4%	18.4µM*	-14.2%	13µM*
Cn1nnnc1Sc1ncnc2scc(-c3ccc(F)cc3)c12	-2.1%	-67.6*	11.2µM*	16.4µM*	10µM*!	6.51µM*
SMILES	ASM inhibitor	IL-1B inflam inh	TGFb inhibitor	TDP1 cell CPT	HepG2 tox	DT40 TDP1 no CPT
COc1ccc(-c2nc(CN3CCN(c4ccccc4OC)CC3)c(C)o2)cc1	-2.7%	-97.4*	-24.6%	?	-11.2%	?
NS(=O)(=O)c1ccc(NC(=O)c2ccc3c(c2)CCN3S(=O)(=O)c2ccccc2)cc1	-10.2%	-4.1	-10.3%	23.1µM*	-2.1%	10.3µM*
Cc1ccc(N(CC(=O)NCc2ccccc2)C(=O)c2csnn2)cc1	-12.3%	0.3	-1.6%	2.2%	0.0%	?
O=[N+]([O-])c1ccc(S(=O)(=O)N2CCN(c3ccnc4cc(Cl)ccc34)CC2)cc1	-4.4%	-18.1	-11.4%	18.4µM*	3.9%	?
COc1ccccc1NC(=O)CN1CCN(CC(=O)Nc2ccc3c(c2)OCCO3)CC1	1.4%	-29.2	2.4%	?	-1.8%	?
O=C(Nc1ccc(Cl)cn1)C1COc2ccccc2O1 (stereo not given)	-4.4%	1.8	-14.2%	?	-0.3%	-14.6%
CCCc1nc2c(C)cc(Br)cn2c1Cc1ccsc1	·	24.5	?	?	-12.1%	23.1µM*
COc1ccc(N2CCN(C(=O)COC(=O)c3cc(S(=O)(=O)N(C)C)ccc3N3CCCC3)CC2)cc1	-2.4%	-14.4	-28.1%	?	-15.4%	-20.7%
CC(O)(c1ccc(F)c(F)c1)c1nc(-c2cc3ccccc3o2)cs1 (stereo not given)	·	5.8	?	?	-54.7%	14.6µM*
Cc1ccccc1N=Nc1ccc(O)c2ncccc12	-4.8%	1.7	-13.9%	2.59µM*	-3.0%	1.64µM*
CCOc1cc(C2CC(=O)Nc3c2c(C)nn3-c2nc(C)cc(C)n2)ccc1O (stereo not given)	·	·	20.0%	?	0.2%	?
CCc1c(C(=O)Nc2ccncc2)csc1C	4.1%	13.1	-14.4%	?	2.5%	20.6µM*
CCCCC1CCC(C(=O)N2CC(=O)Nc3ccc(Cl)cc3C2c2ccc(F)cc2)CC1 (stereo not given)	·	·	?	?	-34.1%	?
O=C(CN1C(=O)C2CC=CCC2C1=O)Nc1nc(-c2ccc(F)c(F)c2)cs1 (stereo not given)	-9.2%	-5.7	0.0%	?	-0.1%	20.6µM*
Cc1ccc2c(c1)N(CCCC(=O)Nc1cccc(C(F)(F)F)c1)C(=O)CO2	-7.9%	-12.2	2.7%	?	-6.8%	16.4µM*
COc1ccccc1Cc1nc2ccccc2nc1SCC(=O)N1CCN(c2ccccc2)CC1	·	·	25.1%	20.6µM*	7.2%	23.1µM*
